The values that follow come from PubChem BioAssay (NCI).

Some test systems named below: DU-145 prostate; K-562 leukemia; MALME-3M melanoma; MDA-MB-231 breast; RXF 393 renal; SF-268 CNS; SF-295 CNS; SF-539 CNS; UACC-257 melanoma; M14 melanoma; HCT-15 colon; HT29 colon; SNB-75 CNS; SNB-19 CNS; U251 CNS; PC-3 prostate; UACC-62 melanoma; LOX IMVI melanoma; SK-MEL-28 melanoma.
What all share (assay): NCI-60 one-dose screen, 48 h (100 = growth as untreated, 0 = no growth, -100 = all killed)
Conditions in all cases: 10 µM unless noted

The structures appear in SMILES notation. The panel holds about 83,000 compounds, 20% with a hit somewhere; the sample as a whole holds those more often.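 Step 1: grow cells in 96-well plates. Step 2: add test compound at a single concentration. Step 3: incubate 48 h. Step 4: record percent growth.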 Unmarked numbers belong to inactive results. Active and inactive are the calls of the source. Rule for the calls: active = growth percent below 10; inactive = the rest.

With `N#CN1CCC[C@H]1C(=O)N1CCc2c(-c3[nH]nc4ncccc34)cccc21`, the growth is 0.94% (active) in the test with DU-145 prostate; 4.49% (active) in the test with K-562 leukemia; 24% with MALME-3M melanoma; 3% (active) in the test on MDA-MB-231 breast; -19.7% (active) in the test on RXF 393 renal; 7.17% (active) in the test with SF-268 CNS. Moreover, the growth in the test with SF-295 CNS was -14.3% (active); in the test with SF-539 CNS it was -36.9% (active); in the test on UACC-257 melanoma, 16.5%; in the test on M14 melanoma, -23.4% (active); in the test on HCT-15 colon it was 7.65% (active); in the test with HT29 colon it was -53.9% (active). The growth in the test on SNB-75 CNS was -16% (active); in the test with SNB-19 CNS, 17.1%; in the test with U251 CNS, -27.6% (active); in the test on PC-3 prostate, 21.6%; with UACC-62 melanoma, 7.64% (active); with LOX IMVI melanoma, 4.55% (active). In the test on SK-MEL-28 melanoma, the growth was 24.6%.

For the molecule `CCCCCCCCCCCCC[N+](C)(C)Cc1ccccc1`, the growth was 0.808% (active) in the test with DU-145 prostate; 2.97% (active) in the test with K-562 leukemia; -44.7% (active) in the test with MALME-3M melanoma; -55.6% (active) in the test on MDA-MB-231 breast; -73.3% (active) in the test with RXF 393 renal; -84.5% (active) in the test on SF-268 CNS. Besides, the growth with SF-295 CNS is 13.5%; with SF-539 CNS, -73% (active); with UACC-257 melanoma, -44.2% (active); in the test on M14 melanoma it was -66.6% (active); in the test on HCT-15 colon it was 64.7%; with HT29 colon, -62.7% (active). Further, the growth in the test on SNB-75 CNS is -52.9% (active); in the test on SNB-19 CNS it was -60.7% (active); with U251 CNS it was 7.89% (active); in the test on PC-3 prostate, -23.7% (active); in the test with UACC-62 melanoma, -83.9% (active); in the test on LOX IMVI melanoma, -88.3% (active). Moreover, the growth in the test on SK-MEL-28 melanoma is -57% (active).

Take `CCCCn1c(-c2ccc(C(=O)O/N=C(\N)c3ccc4ccccc4c3)cc2)nc(-c2ccccc2)c1-c1ccccc1`: the growth in the test on DU-145 prostate was 65.3%; in the test on K-562 leukemia, 11.9%; with MALME-3M melanoma it was 93.4%; with MDA-MB-231 breast it was 70%; in the test with RXF 393 renal, 58.2%; in the test on SF-268 CNS, 48.9%. Moreover, the growth with SF-295 CNS is 81%; with SF-539 CNS, 81.3%; with UACC-257 melanoma, 98.3%; in the test on M14 melanoma it was 82.6%; in the test with HCT-15 colon, 52.1%; with HT29 colon, 74.3%. Also, the growth in the test on SNB-75 CNS is 23.3%; in the test with SNB-19 CNS, 70.3%; with U251 CNS, 73%; in the test on PC-3 prostate it was 64.8%; with UACC-62 melanoma it was 76.2%; in the test on LOX IMVI melanoma it was 3.13% (active). The growth in the test with SK-MEL-28 melanoma was 88.5%.

Consider `OCC(O)c1nc2ccc3[nH]ncc3c2c2c1CCCC2` (configuration not stated), for which the growth was 11.7% with DU-145 prostate; 37.2% with K-562 leukemia; 19% in the test with MALME-3M melanoma; 1.65% (active) with MDA-MB-231 breast; -58.4% (active) in the test on RXF 393 renal; -3.77% (active) with SF-268 CNS. In addition, the growth in the test on SF-295 CNS is 9.19% (active); in the test on SF-539 CNS, -39.1% (active); in the test with UACC-257 melanoma, 10.2%; in the test on M14 melanoma, 5.99% (active); in the test with HCT-15 colon, 5.03% (active); in the test on HT29 colon it was 9.08% (active). The growth is -60.8% (active) in the test with SNB-75 CNS; 7.63% (active) with SNB-19 CNS; 7.68% (active) in the test on U251 CNS; 9.74% (active) in the test with PC-3 prostate; -8.7% (active) with UACC-62 melanoma; 2.42% (active) in the test with LOX IMVI melanoma. Moreover, the growth in the test with SK-MEL-28 melanoma is -3.58% (active).

Turning to `O=C(C(=O)c1ccc2c(c1)OCO2)c1ccc2c(c1)OCO2`, the growth with DU-145 prostate was 111%; in the test with K-562 leukemia, 108%; in the test on MALME-3M melanoma, 104%; with MDA-MB-231 breast it was 100%; in the test on RXF 393 renal, 105%; with SF-268 CNS, 99%. Besides, the growth was 120% in the test on SF-295 CNS; 114% in the test on SF-539 CNS; 87.8% in the test on UACC-257 melanoma; 101% in the test on M14 melanoma; 110% in the test on HCT-15 colon; 103% in the test on HT29 colon. Moreover, the growth is 90.3% in the test with SNB-75 CNS; 104% with SNB-19 CNS; 103% in the test on U251 CNS; 100% with PC-3 prostate; 105% with UACC-62 melanoma; 106% in the test on LOX IMVI melanoma. The growth with SK-MEL-28 melanoma is 110%.

In the case of `c1ccc(CCNc2ncnc3[nH]ncc23)cc1`, the growth is 109% with DU-145 prostate; 94.6% with K-562 leukemia; 114% in the test with MALME-3M melanoma; 93.2% in the test on MDA-MB-231 breast; 93.2% with RXF 393 renal; 109% in the test on SF-268 CNS. The growth with SF-295 CNS was 102%; in the test on SF-539 CNS, 116%; in the test on UACC-257 melanoma, 96.5%; in the test with M14 melanoma, 104%; in the test on HCT-15 colon, 105%; in the test with HT29 colon it was 94%. The growth was 92.6% in the test on SNB-75 CNS; 105% in the test on SNB-19 CNS; 94.1% in the test with U251 CNS; 67% in the test on PC-3 prostate; 86.4% in the test with UACC-62 melanoma; 89.1% with LOX IMVI melanoma. In the test on SK-MEL-28 melanoma, the growth was 114%.

With `COc1ccc(/C=C/C(=O)c2cc(O)ccc2O)cc1`, the growth in the test on DU-145 prostate was 89.3%; in the test with K-562 leukemia it was 66.4%; in the test on MALME-3M melanoma, 100%; in the test with MDA-MB-231 breast, 77.4%; in the test on RXF 393 renal, 81.6%; with SF-268 CNS, 84.4%. The growth in the test with SF-295 CNS was 111%; in the test on SF-539 CNS, 88.4%; in the test on UACC-257 melanoma, 75.5%; in the test on M14 melanoma, 105%; in the test on HCT-15 colon, 87.7%; with HT29 colon, 102%. In addition, the growth in the test with SNB-75 CNS was 84.1%; in the test on SNB-19 CNS, 96.6%; with U251 CNS it was 84.8%; in the test with PC-3 prostate, 88.4%; with UACC-62 melanoma it was 102%; with LOX IMVI melanoma, 103%. Further, the growth in the test on SK-MEL-28 melanoma is 109%.

Turning to `COc1cc(/C=C/c2cc(/C=C/c3ccc(O)c(OC)c3)n(-c3c(Cl)cccc3Cl)c(=O)n2)ccc1O`, the growth in the test on DU-145 prostate was 28.7%; with K-562 leukemia, 9.21% (active); in the test with MALME-3M melanoma, 58.8%; in the test with MDA-MB-231 breast it was 29%; in the test with RXF 393 renal, -11.8% (active); in the test on SF-268 CNS, 19.9%. The growth with SF-295 CNS was 75.4%; in the test with SF-539 CNS it was 3.35% (active); in the test on UACC-257 melanoma it was 41.1%; in the test on M14 melanoma, 7.71% (active); in the test with HCT-15 colon it was 10.3%; in the test with HT29 colon, -30.4% (active). In addition, the growth with SNB-75 CNS was 49.4%; with SNB-19 CNS, 34.1%; in the test with U251 CNS, 8.54% (active); in the test with PC-3 prostate, 34.9%; with UACC-62 melanoma, 38.2%; with LOX IMVI melanoma it was 2.83% (active). Also, the growth with SK-MEL-28 melanoma is 17.6%.
